From the supplement of paper PMC10338343 come the findings set out here.

± gives the standard deviation. In all, about 8,200 sequences were measured (“pre-steady-state target cleavage rate”: median about 0.024, highest 2% from about 1.3 on). What follows is part of a selection rich in the highest values, with near analogues and random picks from the rest. Bounds are passed on as bounds.

In this test the test system is MIWI (PIWIL1) piRISC loaded with L1MC piRNA (30 nt). The experiment in a line: pre-steady-state target cleavage rate (min^-1); MIWI and MILI are mouse PIWI proteins and EfPiwi is from a freshwater sponge; tags in brackets are library labels; higher = faster piRNA-guided slicing of the target. Particulars: guide: L1MC piRNA 5'p-UAACUAAAUACUAUGCAAGCUGUAGGUCCU
The procedure, abridged:
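For Cleave-'n-Seq, a transcribed, DNA-blocked target RNA library […] met 1 nM active affinity-purified piRISC with one synthetic guide at 33 °C for 0–8 or 0–960 min in HEPES–potassium acetate buffer, with or without 500 nM GTSF1 partner protein. Uncleaved targets were sequenced and normalised to depth and weakly complementary targets, with three trials pooled and k3 capped at 0.0001 min^-1. A burst-and-steady-state fit supplied the pre-steady-state cleavage rate.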

Setting [1] is: auxiliary factor: none (no GTSF1).
[2] abbreviates: auxiliary factor: 500 nM mouse GTSF1.
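Note: 1 nM active piRISC with 0.1 nM target library at 33 °C single turnover.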

For UCCUGGAUGUCGAACCAUAGAAUAUAGUUA, the “pre-steady-state target cleavage rate” value under setting [1] is less than 0.0001.
Regarding UCGACCUACAGCUUGGUUAGUAUUUACAAA, the “pre-steady-state target cleavage rate” value under setting [2] came out at 0.0826 ± 0.02.
As to UCCUGGAUCAGCUUGCAUAGUAUUUAGUUUA, the “pre-steady-state target cleavage rate” value runs as follows: under setting [2], 1.64 ± 0.071; under setting [1], 0.0415 ± 0.011.
Take UCGACCUACAGCUUGCUUAGUAUAUAGUUA: the “pre-steady-state target cleavage rate” value is, setting by setting: under setting [2], 0.879 ± 0.063; under setting [1], 0.0168 ± 0.004.
Taken in the same sequence, the figures for UGGACCUACACGCUUGCAUAGUAUUUAGUUA were 1.06 ± 0.06 and 0.0641 ± 0.013.
Take UCCUCGAACAGCUUGCAUAGUAUUUAGAAA: the “pre-steady-state target cleavage rate” value turned out to be 0.474 ± 0.043 under setting [2] and 0.00694 ± 0.0025 under setting [1].
In the case of AGGACCAACAGCUUGCAUAGUAUUUAGAAA, the “pre-steady-state target cleavage rate” value runs as follows: under setting [2], 0.624 ± 0.071; under setting [1], 0.033 ± 0.012.
UGCUCCUACAGCUUGCAUAGUAUUUAGUAA: the “pre-steady-state target cleavage rate” value reads like this: under setting [2], 1.07 ± 0.045; under setting [1], 0.0382 ± 0.0079.
In the case of UCCUGCUCACAGCUUGCAUAGUAUUUAGUUA, the “pre-steady-state target cleavage rate” value is 1.37 ± 0.076 under setting [2] and 0.0748 ± 0.014 under setting [1].
With UCCUCCUACAGCUUGCGUAGUAUUUAGUUA, the “pre-steady-state target cleavage rate” value was determined as 1.55 ± 0.078 under setting [2] and 0.0225 ± 0.0064 under setting [1].
Consider UGGACCUGACAGCUUGCAUAGUAUUUAGUUA, for which the “pre-steady-state target cleavage rate” value is, setting by setting: under setting [2], 1.56 ± 0.12; under setting [1], 0.0824 ± 0.017.
Consider UCCUGGUACAGCUUGCAUAGUAAAAAGUAA, for which, under setting [2], the “pre-steady-state target cleavage rate” value came to 0.109 ± 0.031.
On to UCCUGGAACAGCUUGCAUAGUACUUUAGUUA, for which the “pre-steady-state target cleavage rate” value is 0.472 ± 0.036 under setting [2] and 0.00827 ± 0.0032 under setting [1].
Consider UCCUCCUACAGCUUGCUAGUAUUUAGUUA, for which the “pre-steady-state target cleavage rate” value under setting [2] is 0.0615 ± 0.017.
With AGGACCUACAGGUUGGAUAGUAUUUAGUUA, the “pre-steady-state target cleavage rate” value runs as follows: under setting [2], 1.24 ± 0.079; under setting [1], 0.0408 ± 0.0067.
In the same order, the values of UGGAGCUACAGCUUGCAUAGUAUUUUGUUA are 0.992 ± 0.05 and 0.0525 ± 0.0077.
Taken in the same sequence, the figures for UGGACCUACAGCUUGCAUGUAUUUAGUUA were 0.353 ± 0.055 and 0.00423 ± 0.0025.
Turning to AGGACCUACAGCUUGCAUAGUAUUAGUUA, the “pre-steady-state target cleavage rate” value stood at 0.385 ± 0.053 under setting [2] and 0.00372 ± 0.003 under setting [1].
Regarding UCGACCUACAGCUUGAAUAGUAUUUAGUUA, the “pre-steady-state target cleavage rate” value came out at 1.48 ± 0.05 under setting [2] and 0.0397 ± 0.0067 under setting [1].
Consider UCCAGCUACACCUUGCAUAGUAUUUAGUUA, for which the “pre-steady-state target cleavage rate” value was determined as 0.797 ± 0.034 under setting [2] and 0.0443 ± 0.0068 under setting [1].
On to UCGACCUACAGCUUGCAAGUAUUUAGUUA, for which the “pre-steady-state target cleavage rate” value was determined as 0.427 ± 0.038 under setting [2] and 0.00682 ± 0.0023 under setting [1].
Take UGGUGCUACAGCUUGCAUAGUAUUUAGUUA: the “pre-steady-state target cleavage rate” value reads like this: under setting [2], 0.988 ± 0.079; under setting [1], 0.0764 ± 0.017.
Consider UGGACCUACAGCUUGGAUAGUAUUUAGAUA, for which the “pre-steady-state target cleavage rate” value runs as follows: under setting [2], 0.427 ± 0.05; under setting [1], 0.0235 ± 0.0046.
For AGGACUACAGCUUGCAUAGUAUUUAGUUA, the “pre-steady-state target cleavage rate” value under setting [2] was 1.24 ± 0.066 and the “pre-steady-state target cleavage rate” value under setting [1] amounted to 0.0945 ± 0.016.
As to UCCUGCUACAGCUUGCUUAGUAUUUAGUAA, the “pre-steady-state target cleavage rate” value under setting [2] came out at 0.279 ± 0.023 and the “pre-steady-state target cleavage rate” value under setting [1] amounted to 0.0083 ± 0.002.
For UCGACCUUCAGCUUGCAUAGUAUUUAGUAA, the “pre-steady-state target cleavage rate” value was determined as 1.05 ± 0.065 under setting [2] and 0.043 ± 0.011 under setting [1].
Taken in the same sequence, the figures for AGCAGCUACAGCUUGCAUAGUAUUUAGUUA were 1.37 ± 0.067 and 0.079 ± 0.016.
Consider UCGACCUACAGCUUGCAUAGUAUUUUGUUA, for which the “pre-steady-state target cleavage rate” value turned out to be 0.921 ± 0.043 under setting [2] and 0.0471 ± 0.0091 under setting [1].
UCCUGCUACAGCAUGCAUAGUAAUUAGUUA: the “pre-steady-state target cleavage rate” value is, setting by setting: under setting [2], 0.73 ± 0.077; under setting [1], 0.00723 ± 0.0026.
Taken in the same sequence, the figures for UCGACCUACAGCUUAGCAUAGUAUUUAGUUA were 1.59 ± 0.058 and 0.0251 ± 0.0054.
On to UCCACCUACACCUUGCAUAGUUUUUAGUUA, for which the “pre-steady-state target cleavage rate” value amounted to 0.249 ± 0.032 under setting [2] and 0.0171 ± 0.0033 under setting [1].
As to UCGACGAACAGCUUGCAUAGUAUUUAGUUA, the “pre-steady-state target cleavage rate” value amounted to 1.38 ± 0.049 under setting [2] and 0.0836 ± 0.015 under setting [1].
As for UCCUGGAUGAGCUUGCAUAGUAUAUUAGUUA, the “pre-steady-state target cleavage rate” value was found to be 0.464 ± 0.04 under setting [2] and 0.00823 ± 0.004 under setting [1].
With “AGGACCUACAGCUUGCAUAGUUAAAUCAAA [g10:g30:cont:t1A]”, under setting [2], the “pre-steady-state target cleavage rate” value was 0.159 ± 0.046.
